Test results from ChEMBL document CHEMBL4513141, “CO-ADD screening of NIH (USA) - Clinical Collection” (2021).
Results with a measured potency or affinity are listed apart.

The molecules below were run on Staphylococcus aureus. Conditions: Concentration 20 uM; ASSAY_TEST Inhibition of Bacterial Growth; detection method Absorption (OD600); MEDIA CAMHB; plate type 384well; NBS; CORNING #3640; time 18 hr.
`CCCc1nc(C)c2c(O)nc(-c3cc(S(=O)(=O)N4CCN(CC)CC4)ccc3OCC)nn12.O=C(O)CC(O)(CC(=O)O)C(=O)O` was tested, and the Inhibition was 14.18%. Work on `CN1CC(=O)N2[C@H](c3ccc4c(c3)OCO4)c3[nH]c4ccccc4c3C[C@@H]2C1=O` yielded an Inhibition of 6.36%. In the case of `CC(=O)C1(O)CCC2C3CC(C)C4=CC(=O)C=CC4(C)C3(F)C(O)CC21C` (stereo unspecified), the Inhibition is reported as 5.95%. In the case of `CCC1=C(C)CN(C(=O)NCCc2ccc(S(=O)(=O)NC(=O)N[C@H]3CC[C@H](C)CC3)cc2)C1=O` [GLIMEPIRIDE], the Inhibition is reported as 15.98%. In the case of `Nc1ncnc2c1ncn2[C@@H]1O[C@H](CO)[C@@H](O)[C@@H]1O` [VIDARABINE], the Inhibition is reported as 17.44%. `NS(=O)(=O)c1cc2c(cc1C(F)(F)F)NCNS2(=O)=O` [HYDROFLUMETHIAZIDE] gave an Inhibition of 14.86%. With `C[C@@H](O)[C@H]1C(=O)N2C(C(=O)O)=C(S[C@@H]3CN[C@H](C(=O)N(C)C)C3)[C@H](C)[C@H]12` [MEROPENEM] the Inhibition was -14.17%. With `Cl.O.c1cnc(N2CCN(Cc3ccc4c(c3)OCO4)CC2)nc1` the Inhibition was 13.21%. With `O=C(CCCN1CC=C(n2c(=O)[nH]c3ccccc32)CC1)c1ccc(F)cc1` [DROPERIDOL] the Inhibition was 14.29%. `Cl.O.O=C(c1ccc(F)cc1)C1CCN(CCn2c(=S)[nH]c3ccccc3c2=O)CC1` showed an Inhibition of 2.33%. In the case of `O=C(O[C@H]1[C@H](Oc2ccccc2COC(=O)C2(O)C=CCCC2=O)O[C@H](CO)[C@@H](O)[C@@H]1O)c1ccccc1` (stereo partly specified) [TREMULACIN], the Inhibition is reported as 15.86%.
